Drawing on paper PMC6212790, “How bacterial xenogeneic silencer rok distinguishes foreign from self DNA in its resident genome”, this text covers binding signal for 177 sequences.

The full ranking holds about 33,000 sequences; the median of “e-score” is about -0.037, and the highest 2% start at about 0.34. The list comes from a sample in which the highest values are over-represented; it also holds similar and randomly drawn sequences.

This test deals with T1, GST-Rok (full length) (Bacillus subtilis subsp. subtilis str. …, UniProt O34857 1-191).
T1 sequence: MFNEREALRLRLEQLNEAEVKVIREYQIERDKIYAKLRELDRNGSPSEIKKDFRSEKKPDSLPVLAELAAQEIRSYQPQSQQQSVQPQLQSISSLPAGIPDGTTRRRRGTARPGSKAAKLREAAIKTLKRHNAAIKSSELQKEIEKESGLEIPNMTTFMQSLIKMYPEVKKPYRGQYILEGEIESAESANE
Description: protein binding microarray; Rok is a gene silencer of Bacillus subtilis; high values mean tight binding. To be noted: protein: recombinant; tags: GST (pTH5325, pDEST15-Magic modified); dsDNA, one strand shown. A digest of the protocol:
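Each has a 25-mer constant primer and a 35-mer variable part from a de Bruijn sequence of order 10, covering every non-palindromic 8-mer at least 32 times (palindromic 16). Preference for each 8-mer is given as a rank-based, unitless enrichment score (E-score). Its range runs from 0.5 (most favored) to −0.5 (most disfavored).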
With GTATTTTA, the binding signal stood at 0.411 E-score. In the case of ATTCACCC, the binding signal was 0.0731 E-score. The value for GATTTACA was 0.345 E-score; that for ACTAGATA was 0.402 E-score. The value for AAGTTCAT was 0.147 E-score; that for ATTAAATG was 0.0625 E-score; that for ACCTTACT was 0.101 E-score. As to ACTATCTA, the binding signal is 0.397 E-score. GATCTACA: the binding signal stood at 0.369 E-score. The same measure for GAAATCTC: 0.209 E-score; for TACATACA: 0.341 E-score; for AATTACCC: 0.215 E-score.

For the sequence TGTTGTAA, the binding signal was determined as 0.142 E-score. The value for TATAGTAA was 0.389 E-score; that for GGTAGCGA was 0.0576 E-score; that for AATTTATA was 0.435 E-score. CATCTACA: the binding signal is 0.177 E-score. The same measure for GCTGGCAC: -0.181 E-score. The same measure for ATAAGGAC: -0.2 E-score; for TCTATAGA: 0.36 E-score; for ATAGTAAC: 0.366 E-score. The same measure for AGTTTGTC: 0.0187 E-score; for GCCATCTA: 0.0099 E-score; for CGTGCGAG: -0.181 E-score. For CAATTATG, the binding signal is 0.175 E-score. The same measure for AGACTACT: 0.209 E-score; for TCGAAAAA: -0.0412 E-score; for ATGTAGAC: 0.257 E-score.

ACACATGA: the binding signal was found to be 0.211 E-score. The value for CACGTTGA was 0.088 E-score; that for AATAGCTG was 0.206 E-score; that for TAACTAGA was 0.224 E-score.

As for AAACAGGA, the binding signal came out at 0.00183 E-score.

As to AGTAGTAT, the binding signal was determined as 0.405 E-score. The value for ATAGTCTC was 0.0365 E-score; that for AAGTGACG was 0.0469 E-score. Turning to CATTAGCA, the binding signal stood at -0.0362 E-score. Consider TACTTCGA, for which the binding signal is 0.332 E-score. As to AACTACAG, the binding signal amounted to 0.337 E-score. Consider CCATAAAC, for which the binding signal was -0.00276 E-score. With CAGACGAA, the binding signal stood at -0.0357 E-score. The value for ATTAACCG was 0.0492 E-score; that for GAGTACCA was -0.0678 E-score; that for CGAAAAGA was 0.00822 E-score.

In the case of ATAATCTC, the binding signal came out at 0.161 E-score. As to GTCGGCAA, the binding signal came to -0.0858 E-score. The same measure for ACTTGTAT: 0.236 E-score; for ATAACATA: 0.365 E-score.

For the sequence TAAATGTA, the binding signal turned out to be 0.411 E-score. Take GGAATGTA: the binding signal was found to be 0.103 E-score. Take CTACATAC: the binding signal is 0.269 E-score. The value for CGTTACAA was 0.151 E-score; that for TACCTAAA was 0.37 E-score.

Take GGAGTAAA: the binding signal was found to be -0.112 E-score. The same measure for AGACTACG: -0.152 E-score; for GCCGTGAC: -0.176 E-score; for ACTAGACC: -0.00464 E-score. As for ACGAACCA, the binding signal was 0.000876 E-score. In the case of GGTAGGAC, the binding signal is 0.0568 E-score.

For CCATCCGC, the binding signal came to -0.114 E-score. Take GTACATTA: the binding signal was 0.262 E-score. The value for AACAAATA was 0.295 E-score. For the sequence CTAATATA, the binding signal came to 0.349 E-score.

Consider GCTAGCTA, for which the binding signal was 0.156 E-score. Turning to ATATAATA, the binding signal was determined as 0.452 E-score. The value for AATAAATC was 0.233 E-score. As to CATCGACA, the binding signal is 0.0503 E-score. The value for CTACTTTA was 0.31 E-score; that for TGCCAGCA was 0.156 E-score; that for AGTACGTA was 0.332 E-score. On to CCTTCACA, for which the binding signal was determined as 0.0629 E-score. The value for CTCAACTA was 0.13 E-score.

Consider GGGTAGAA, for which the binding signal came out at 0.359 E-score. The same measure for ATAGCCTC: -0.165 E-score; for ATATAATC: 0.152 E-score; for GTAGACAA: -0.0127 E-score. The same measure for GAGTAGAA: 0.202 E-score; for AAATAGGC: 0.00361 E-score; for GTTCTCAA: 0.0738 E-score. The value for TAGCGTAA was 0.144 E-score; that for CTTAGTAC was 0.206 E-score. As to TAGTAGGA, the binding signal was determined as 0.209 E-score.

As to TAATAACA, the binding signal is 0.238 E-score. The same measure for CAGAAATA: 0.303 E-score; for CGGCTATC: -0.0522 E-score. The same measure for GAATCTCC: 0.00693 E-score; for ACCCGCAG: -0.2 E-score; for AATAACCT: 0.0317 E-score. The same measure for CGATATAA: 0.357 E-score. Take CACATACA: the binding signal was determined as 0.167 E-score. For the sequence GTCCGTCA, the binding signal was -0.0558 E-score. The same measure for CATCATTA: 0.0295 E-score. In the case of ATTGTTAC, the binding signal is 0.15 E-score. The same measure for ATGTAGAA: 0.423 E-score; for AATACTCG: 0.085 E-score. In the case of ACGCTTGC, the binding signal was -0.1 E-score.

As to ACGTTAAG, the binding signal is -0.0138 E-score. Consider CATGGAGA, for which the binding signal is 0.0828 E-score. The same measure for TAAAACAA: 0.203 E-score; for GGTTACTA: 0.163 E-score; for CATGTAGG: 0.116 E-score.

Take CAATATAC: the binding signal turned out to be 0.34 E-score. The same measure for AGTAGAAT: 0.42 E-score; for AGACTACA: 0.0935 E-score; for CAAACCAG: -0.185 E-score.

AACATCTA: the binding signal was 0.236 E-score. Turning to GATATATA, the binding signal was 0.365 E-score. The same measure for CTACAATA: 0.291 E-score.

Take GAGTTTGA: the binding signal is -0.199 E-score.

As for CGACGAGA, the binding signal was -0.0756 E-score. The same measure for GATAGAAC: 0.278 E-score; for ACTAGTTG: 0.313 E-score. With GATGTAGC, the binding signal was determined as 0.0838 E-score. On to CCTGCGAA, for which the binding signal was -0.196 E-score. GAAGACTC: the binding signal was -0.114 E-score. The same measure for CTTCATAC: 0.0169 E-score; for AGAGTTAC: 0.152 E-score.

For the sequence AAAGAAAG, the binding signal was determined as 0.132 E-score.

On to GTACCTAA, for which the binding signal is 0.132 E-score. The same measure for CTATTGTA: 0.381 E-score; for ATTGGCTC: -0.0706 E-score; for ATGATAGC: 0.179 E-score. Take ATTTTTGA: the binding signal was 0.0221 E-score. Take GAACTACC: the binding signal is 0.338 E-score.

With ATTAAGTA, the binding signal is 0.347 E-score. In the case of CAAATTTA, the binding signal is 0.168 E-score. As for AACTAGGC, the binding signal was determined as 0.118 E-score. The same measure for CATTATAA: 0.228 E-score. The same measure for AGGTAGAC: 0.191 E-score; for AATGCACG: -0.0533 E-score; for TCTTTCCA: -0.0837 E-score. The value for ACAAGAAA was -0.0731 E-score; that for CTATTATC was 0.214 E-score.

Consider TAATTTCA, for which the binding signal worked out at 0.273 E-score.

With CACCTAAA, the binding signal is 0.131 E-score. The value for CTACCATC was 0.396 E-score. The value for CTATATGC was 0.185 E-score; that for AAAACGAC was -0.0861 E-score; that for CTATAGAA was 0.275 E-score. In the case of AGGAAGTG, the binding signal was found to be -0.139 E-score. Take GGTATAAC: the binding signal came to 0.313 E-score. Regarding TAGAACTA, the binding signal is 0.406 E-score. The same measure for ACATAACT: 0.347 E-score.

As to ACAATCGG, the binding signal was 0.00195 E-score. The same measure for AATTATCG: 0.217 E-score.

ACCTACTG: the binding signal came out at 0.295 E-score.

Take AACTACTA: the binding signal turned out to be 0.474 E-score.

As for ATATGTAA, the binding signal stood at 0.286 E-score. The same measure for AAACTAAC: 0.233 E-score; for CATCGTAA: 0.169 E-score; for CACCATCG: -0.0961 E-score. On to CTAATTAG, for which the binding signal was determined as 0.375 E-score.

For the sequence ACAATATA, the binding signal was found to be 0.298 E-score.

AACAACAC: the binding signal came to -0.114 E-score. For CGTACTAC, the binding signal was found to be 0.339 E-score. Take GATACATA: the binding signal worked out at 0.388 E-score. For GCTCTACA, the binding signal was determined as -0.114 E-score. The same measure for AAGTAGAA: 0.305 E-score; for CTCTATAC: 0.033 E-score; for AGTTATAT: 0.291 E-score. The same measure for GCCGCATA: -0.186 E-score; for GTTATTTA: 0.197 E-score. The same measure for AATATACC: 0.394 E-score; for ATTTTTAC: 0.335 E-score; for TCCTACAA: 0.0302 E-score.

Take TGCTGAAA: the binding signal was found to be -0.0464 E-score. The same measure for GACTATTA: 0.157 E-score; for TATATAAA: 0.399 E-score. Turning to AAATGCTC, the binding signal stood at -0.142 E-score. As to CATACAAA, the binding signal turned out to be 0.288 E-score. With CTAATCGA, the binding signal was found to be 0.122 E-score. For CTTCGCCA, the binding signal is -0.129 E-score.

Consider TAATTATA, for which the binding signal was determined as 0.385 E-score.

With AAAATACA, the binding signal amounted to 0.344 E-score. The same measure for AATTACTA: 0.434 E-score.

Regarding AACATAAG, the binding signal was 0.23 E-score. The value for GATGTAGA was 0.209 E-score.
